Assay results: PubChem BioAssay (NCATS)
Records with an inconclusive call do not appear. Calls of active or inactive are those of the source. Unless noted, the call rests on the fitted dose curve; in most records, active means well fitted curve in the direction sought with a large enough effect; inconclusive means small, poorly fitted or top-dose-only effect, or another doubt; inactive means no such curve, though single readings can be large; an effect the other way counts as inactive or inconclusive.

Tests used:
[1] = qHTS for inhibitors of adenylyl cyclases using a fission yeast platform: a pilot screen against the NCATS LOPAC library (AID 1347410)
Outline: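 Read-out: fbp1-GFP fluorescence by laser scanning cytometry (488 nm laser), a gain of signal when AC/cAMP-PKA signalling is inhibited. Strain CHP2027 expressing AC9, GNAS and PDE4D2; compounds at up to 57 µM; 18 h, 30C.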

[2] = Validation qHTS assay for inhibitors of Activation Induced Cytidine Deaminase (AID): UDG Counterscreen signal (AID 1347427); further: potency means the concentration at half of the fitted maximal effect
Outline: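 Counterscreen read of UDG activity (2 U/mL, 4/3x) in the FRET deamination format with AID (1 uM, 4/3x), DJC20/DJC23 substrates (250 nM, 4x), 4 h at room temperature. NaOH stop, fluorescence at 560 ex/665 em.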

[3] = molecular target: Single-stranded DNA cytosine deaminase (Homo sapiens) (UniProt Q9GZX7); assay: Validation qHTS assay for inhibitors of Activation Induced Cytidine Deaminase (AID): AID signal (AID 1347429); further: potency means the concentration at half of the fitted maximal effect
Outline: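 AID and UDG were combined and compounds added at final up to 114 uM, then DJC20/DJC23 FRET substrate was added for 4 hr at room temperature. NaOH was then added for 30 min before fluorescence was read at 540/590 nm.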

[4] = qHTS to identify inhibitors of the type 1 interferon - major histocompatibility complex class I in skeletal muscle: primary screen against the NCATS LOPAC collection (AID 1347405);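 further: lytic HiBiT luminescence reporting HLA-B protein level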; further: potency means the concentration at half of the fitted maximal effect
Outline: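 Immortalized human C25cl48 myoblasts with HiBiT knocked into endogenous HLA-B*08:01 were stimulated with 4.0 ng/ml IFN-beta and given compounds in a 7-point, 1:4.3 titration from 46 uM final; after 24 hrs, lytic HiBiT luminescence was read.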

[5] = qHTS to identify inhibitors of the type 1 interferon - major histocompatibility complex class I in skeletal muscle: primary screen against the NCATS Pharmaceutical Collection (AID 1347407);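 further: luminescence of HiBiT knocked into endogenous HLA-B as interferon-induced MHC class I level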
Outline: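 HLA-B HiBiT myoblasts, dexamethasone-free growth medium + 4 ng/ml IFN-b; compounds pinned 1 h after seeding, […] from 46 uM; 24 h, 37 C, 5% CO2; lytic HiBiT detection, 10 min RT, luminescence.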

[6] = molecular target: Protein phosphatase 1D (Homo sapiens) (UniProt O15297); assay: RapidFire Mass Spectrometry qHTS Assay for Modulators of WT P53-Induced Phosphatase 1 (WIP1) (AID 1347424);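 further: amount of dephosphorylated VEPPL-S-QETFS peptide product formed by WIP1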; further: potency means the concentration at half of the fitted maximal effect
Outline: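 10 nM WIP1 + cpd, 1 h RT; + 2 uM VEPPL-pS-QETFS, 5 min RT; stop 0.5% formic acid; labelled product standard 1 uM; RapidFire MS. Buffer 50 mM Tris pH 7.5, 30 mM MgCl2, 1 mM TCEP.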

[7] = molecular target: Protein phosphatase 1D (Homo sapiens) (UniProt O15297); assay: Rhodamine-PBP qHTS Assay for Modulators of WT P53-Induced Phosphatase 1 (WIP1) (AID 1347425)
Outline: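 WIP1 (5 nM final) was preincubated with compound for 1 hour at room temperature. It then dephosphorylated 10 uM VEPPL-pS-QETFS peptide in Tris-HCl pH 7.5 with 30 mM MgCl2. Released Pi was detected by 10 uM Rh-PBP fluorescence (ex 525/em 598 nm) read at 1-min intervals for 11 min, as delta f1 - f0.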

[8] = Primary qHTS for inhibitors of SARS-S pseudo-typed particle cell entry (AID 1479145; calls by dose curve; further: series mostly up to about 57 µM; nearly all actives have a fitted effect of over 45% in size); details: outcome: dose series up to 57.1 µM unless noted
[9] = Primary qHTS for Huh7 cytotoxicity: counterscreen for inhibitors of MERS-S pseudotyped particle cell entry (AID 1479147; calls by dose curve); details: outcome: dose series up to 57.1 µM unless noted

Measured: Potency

Single-stranded DNA cytosine deaminase (Homo sapiens), sequence (Q9GZX7 whole entry, looked up): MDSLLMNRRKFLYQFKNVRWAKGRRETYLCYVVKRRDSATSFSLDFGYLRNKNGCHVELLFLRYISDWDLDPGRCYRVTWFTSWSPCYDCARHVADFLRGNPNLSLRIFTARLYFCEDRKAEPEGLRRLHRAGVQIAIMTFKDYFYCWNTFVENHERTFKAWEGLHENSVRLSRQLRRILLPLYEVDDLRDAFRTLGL
Protein phosphatase 1D (Homo sapiens), sequence (O15297 whole entry, looked up): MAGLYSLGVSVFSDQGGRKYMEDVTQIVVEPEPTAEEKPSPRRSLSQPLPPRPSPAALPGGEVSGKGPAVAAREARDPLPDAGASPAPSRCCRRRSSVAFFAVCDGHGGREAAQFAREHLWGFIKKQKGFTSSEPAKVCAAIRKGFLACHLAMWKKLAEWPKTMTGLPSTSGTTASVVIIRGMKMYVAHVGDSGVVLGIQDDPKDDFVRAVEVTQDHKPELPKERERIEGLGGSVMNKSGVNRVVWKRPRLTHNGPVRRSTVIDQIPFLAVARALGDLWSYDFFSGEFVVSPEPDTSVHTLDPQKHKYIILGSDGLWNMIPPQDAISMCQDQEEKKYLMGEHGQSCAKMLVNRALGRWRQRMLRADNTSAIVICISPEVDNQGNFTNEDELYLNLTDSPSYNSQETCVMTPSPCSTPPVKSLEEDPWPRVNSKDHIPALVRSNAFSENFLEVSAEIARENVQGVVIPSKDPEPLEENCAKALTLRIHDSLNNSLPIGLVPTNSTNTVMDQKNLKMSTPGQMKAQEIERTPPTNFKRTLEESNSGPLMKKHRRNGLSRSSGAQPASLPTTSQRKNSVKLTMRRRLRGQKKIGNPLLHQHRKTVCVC

Ic1ccccc1CNC1C2CCN(CC2)C1C(c1ccccc1)c1ccccc1 (stereo not given)
inactive: [1] | [2] | [3]

CN1CCc2cc(O)cc3c2[C@H]1Cc1ccc(O)c(O)c1-3
inactive: [1] | [2]

C[N+]1(C)CCc2cc3c(cc2[C@H]1[C@@H]1OC(=O)c2c1ccc1c2OCO1)OCO3
inactive: [4] | [1] | [2] | [3]

CC12NC(Cc3ccccc31)c1ccccc12 (stereo not given)
inactive: [4] | [1] | [2] | [3]

CCCCCCCCCCCCCC(=O)O[C@@H]1[C@@H](C)[C@@]2(O)[C@@H](C=C(CO)C[C@@]3(O)C(=O)C(C)=C[C@@H]23)C2C(C)(C)[C@@]21OC(C)=O (stereo not given in full)
inactive: [1] | [2] | [3]

NC(=O)c1ccc(OCC(O)CN2CC=C(c3ccc(F)cc3)CC2)cc1 (stereo not given)
inactive: [4] | [1] | [2] | [3]

NC(N)=Nc1ccc2[nH]c3c(c2c1)C[C@@]1(O)[C@H]2Cc4ccc(O)c5c4[C@@]1(CCN2CC1CC1)[C@H]3O5
active: [3] 79.4 µM
inactive: [4] | [1] | [2]

c1ccc2cc(CC3=NCCN3)ccc2c1
inactive: [4] | [1] | [2] | [3]

N=C(N)c1ccc(CS(=O)(=O)F)cc1
inactive: [4] | [1] | [2] | [3]

NCCc1c[nH]c2ccc(C(N)=O)cc12
inactive: [4] | [1] | [2] | [3]

N[C@@]1(C(=O)O)CC[C@@H](C(=O)O)C1
inactive: [4] | [1] | [2] | [3]

CCCN1CCc2cccc3c2[C@H]1Cc1ccc(O)c(O)c1-3
inactive: [4] | [1] | [2] | [3]

C[C@H](N)Cc1cccc(C(F)(F)F)c1
inactive: [4] | [1] | [2] | [3]

CN1CCC[C@@H]1Cc1c[nH]c2ccc(Nc3ncccc3[N+](=O)[O-])cc12
inactive: [1]

CC(N)[C@H](O)c1ccc(O)c(O)c1 (stereo not given in full)
inactive: [4] | [1] | [2] | [3]

CC(C)(C)c1o[nH]c(=O)c1CC(N)C(=O)O (stereo not given)
inactive: [4] | [1] | [2] | [3]

CC(C)(C)c1cc(C=C(C#N)C#N)cc(C(C)(C)C)c1O
inactive: [1] | [3]
active: [2] 70.8 µM

Cc1[nH]c2ccc(O)cc2c1CCN
inactive: [4] | [1] | [2] | [3]

O=[N+]([O-])c1ccc2nc(N3CCNCC3)ccc2c1
inactive: [1] | [2]

c1ccc2c(c1)[I+]c1ccccc1-2
inactive: [3]
active: [4] 8.91 µM

CCCC[N+]1(C)C2CC(OC(=O)[C@H](CO)c3ccccc3)CC1C1OC12 (stereo not given in full)
inactive: [4] | [1] | [2] | [3]

CCN1C[C@@]2(COC)C3[C@@H](OC)C4[C@@H]1C3([C@@H]1C[C@]3(O)[C@H](OC(=O)c5ccccc5)[C@@H]1[C@]4(OC(C)=O)[C@@H](O)[C@@H]3OC)[C@H](OC)C[C@H]2O
inactive: [4] | [1] | [2] | [3]

C[CH2][Hg][S]c1ccccc1C(=O)O
active: [6] 35.5 µM
inactive: [5]

CCOC(=O)c1ncn2c1[C@@H]1CCCN1C(=O)c1cc(OC)ccc1-2
inactive: [4] | [1] | [2] | [3]

CN1C2CCC1CC(OC(c1ccccc1)c1ccccc1N)C2 (stereo not given)
inactive: [4] | [1] | [2] | [3]

CCNC(=O)[C@H]1O[C@@H](n2cnc3c(N)ncnc32)[C@H](O)[C@@H]1O
inactive: [4] | [1] | [2] | [3]

NC(C(=O)O)c1cc(=O)[nH]o1 (stereo not given)
inactive: [4] | [1] | [2] | [3]

C[C@H](Cc1ccc2c(c1)OC(C(=O)O)(C(=O)O)O2)NC[C@H](O)c1cccc(Cl)c1
inactive: [4] | [1] | [2] | [3]

C=CCN1CCC23c4c5ccc(O)c4O[C@H]2C(=O)CC[C@@]3(O)C1C5 (stereo not given in full)
inactive: [4] | [1] | [2] | [3]

CCCSP(=O)(OCC)SCCC
inactive: [5] | [6] | [7]

O=[N+]([O-])c1cc(O)c(O)c([N+](=O)[O-])c1
inactive: [1] | [2]

NC(=O)COc1c(F)cc(SCCNS(=O)(=O)c2ccccc2)cc1F
inactive: [4] | [1] | [2] | [3]

Oc1ccc2c3c1O[C@H]1c4oc5ccccc5c4C[C@@]4(O)C(C2)N(CC2CC2)CCC314 (stereo not given in full)
inactive: [4] | [1] | [2] | [3]

C[Se]C[C@H](N)C(=O)O
inactive: [2]

NCC(O)c1cccc(O)c1 (stereo not given)
inactive: [8] | [9]

O=c1c2ccccc2[se]n1-c1ccccc1
inactive: [2] | [3]
